Several values for one entry are separate records, joined by “and”; a condition that tells them apart may be missing. Identical values can stand only once. The whole screen tested about 5,500 compounds, of which about 2,000 (36%) were called active. Another 18% or so got no clear call; they are omitted. No stated cut-off is given here; in the data, active means normalized growth mostly below about 0.91 (no sharp cut-off); inconclusive means no clear call, values can overlap the other calls; inactive means mostly above about 0.92. The list shows a part of the results. Where a SMILES comes first, the peptide text is derived from it. Side-chain parts run from the residue outwards. [ ]: non-standard residue; d: D form. The star is where a group is joined. X1 = CCC(C)C(N)C1=NC(C(=O)*)CS1; Orn = NCCC[CH](N)C(=O)O
Test: chemical genetic growth profiling, strain panel (AID 1159580);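 further: tested at 20 µM; growth read once vehicle control cultures reached saturation at 30 °C; 1 = growth at the plate median or of vehicle wells; lower values mean less growth of the strain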
Details: S. cerevisiae deletion strains, growth OD

Measured: normalized growth

CCC(C)C(N)C1=NC(C(=O)NC(CC(C)C)C(=O)NC(CCC(=O)O)C(=O)NC(C(=O)NCCCCC2NC(=O)C(CC(N)=O)NC(=O)C(CC(=O)O)NC(=O)C(Cc3cnc[nH]3)NC(=O)C(Cc3ccccc3)NC(=O)C(C(C)CC)NC(=O)C(CCCN)NC2=O)C(C)CC)CS1 (stereo not drawn) (cyclo(DNK([Ile-Glu-Leu-X1])[Orn]IFH); configuration not given here)
inactive: locus YAL013W, strain DEP1, active compounds read low 1.01 | locus YAL021C, strain ccr4, active compounds read low 0.992 | locus YAL026C, strain drs2, active compounds read low 0.929 | locus YAL030W, strain snc1, active compounds read low 0.997 | locus YBL061C, strain skt5, active compounds read low 1 | locus YBR009C, strain hhf1, active compounds read low 0.952 | locus YBR021W, strain FUR4, active compounds read low 1.01 | locus YBR023C, strain chs3, active compounds read low 1.02 | locus YBR171W, strain sec66, active compounds read low 1 | locus YBR229C, strain ROT2, active compounds read low 0.991 | locus YBR231C, strain swc5, active compounds read low 0.999 | locus YBR279W, strain paf1, active compounds read low 1.01 | locus YCL011C, strain gbp2, active compounds read low 0.968 | locus YCL016C, strain dcc1, active compounds read low 0.981 | locus YCL029C, strain bik1, active compounds read low 1.01 | locus YCL061C, strain MRC1, active compounds read low 0.993 | locus YCL069W, strain vba3, active compounds read low 1 | locus YCR088W, strain abp1, active compounds read low 1.01 | locus YDL005C, strain med2, active compounds read low 0.999 | locus YDL035C, strain GPR1, active compounds read low 0.998 | locus YDL040C, strain nat1, active compounds read low 1.01 | locus YDL074C, strain BRE1, active compounds read low 1.04 | locus YDL101C, strain DUN1, active compounds read low 1 | locus YDL185W, strain tfp1, active compounds read low 1.04 | locus YDL192W, strain arf1, active compounds read low 1 | locus YDR001C, strain nth1, active compounds read low 0.987 | locus YDR069C, strain doa4, active compounds read low 1.02 | locus YDR101C, strain arx1, active compounds read low 1.02 | locus YDR137W, strain rgp1, active compounds read low 0.992 | locus YDR150W, strain NUM1, active compounds read low 1 | locus YDR159W, strain sac3, active compounds read low 0.996 | locus YDR162C, strain NBP2, active compounds read low 0.976 | locus YDR195W, strain ref2 0.976 | locus YDR297W, strain sur2, active compounds read low 1.01 | locus YDR318W, strain mcm21, active compounds read low 0.989 | locus YDR334W, strain swr1, active compounds read low 1.01 | locus YDR335W, strain msn5, active compounds read low 1.01 | locus YDR388W, active compounds read low 1.01 | locus YDR392W, strain spt3, active compounds read low 0.94 | locus YDR502C, strain sam2, active compounds read low 1.01 | locus YEL003W, strain gim4, active compounds read low 1.01 | locus YEL037C, strain rad23, active compounds read low 1.01 | locus YEL061C, strain CIN8 (second series), active compounds read low 1.01 | locus YEL061C, strain CIN8, active compounds read low 0.998 | locus YER015W, strain faa2, active compounds read low 1.01 | locus YER016W, strain bim1, active compounds read low 1 | locus YER110C, active compounds read low 1 | locus YER111C, strain swi4, active compounds read low 1.01 | locus YER155C, strain BEM2 (second series), active compounds read low 1.01 | locus YER155C, strain BEM2, active compounds read low 0.992 | locus YER167W, strain BCK2, active compounds read low 1.01 | locus YFR010W, strain ubp6, active compounds read low 1.03 | locus YGL078C, strain dbp3, active compounds read low 1.01 | locus YGL086W, strain mad1, active compounds read low 1.05 | locus YGL167C, strain pmr1, active compounds read low 1.02 | locus YGL173C, strain kem1, active compounds read low 1 | locus YGL227W, strain vid30, active compounds read low 1 | locus YGL240W, strain doc1, active compounds read low 1.03 | locus YGL248W, strain PDE1, active compounds read low 1 | locus YGL253W, strain hxk2, active compounds read low 0.993 | locus YGR135W, strain pre9, active compounds read low 1.01 | locus YGR252W, strain gcn5, active compounds read low 0.924 | locus YHR013C, strain ard1, active compounds read low 0.991 | locus YHR027C, strain rpn1, active compounds read low 1.01 | locus YHR030C, strain SLT2, active compounds read low 1 and 1.02 | locus YHR079C, strain IRE1 (second series), active compounds read low 1 | locus YHR079C, strain IRE1, active compounds read low 1.05 | locus YHR094C, strain hxt1, active compounds read low 0.993 | locus YHR129C, strain ARP1, active compounds read low 0.994 | locus YHR142W, strain chs7, active compounds read low 1.04 | locus YHR200W, strain rpn10, active compounds read low 0.984 | locus YIL066C, strain RNR3, active compounds read low 1 | locus YIL073C, strain SPO22, active compounds read low 1.19 | locus YIL125W, strain kgd1, active compounds read low 1.01 | locus YIR030C, strain dcg1, active compounds read low 0.993 | locus YJL092W, strain hpr5, active compounds read low 1 | locus YJL095W, strain BCK1 (second series), active compounds read low 1.01 | locus YJL095W, strain BCK1, active compounds read low 0.999 and 1.04 | locus YJL115W, strain asf1, active compounds read low 0.989 | locus YJL129C, strain trk1, active compounds read low 1.02 | locus YJL134W, strain LCB3, active compounds read low 1 | locus YJL154C, strain vps35, active compounds read low 1 | locus YJL164C, strain tpk1, active compounds read low 0.972 | locus YJL166W, strain qcr8, active compounds read low 1.01 | locus YJL168C, strain set2, active compounds read low 1.01 | locus YJL187C, strain SWE1 (second series), active compounds read low 0.997 | locus YJL187C, strain SWE1, active compounds read low 1 | locus YJR043C, strain POL32, active compounds read low 0.996 | locus YJR066W, strain TOR1, active compounds read low 0.969

Source: PubChem BioAssay AID1159580 (chemical genetic matrix, 2015)
